Assay results reported in PubChem BioAssay AID1347416 (National Center for Advancing Translational Sciences (NCATS), 2020).
About 1,600 (39%) of roughly 4,100 compounds were called active. Inconclusive results (about 25%) are left out. Calls follow the shape of the dose curve; as a rule, active = well fitted inhibition curve with a large enough effect; inconclusive = small, poorly fitted or top-dose-only effect; inactive = no such curve, though single readings can be large or run the other way. Some of the results follow.

Test: qHTS Validation assay for Inhibitors of Plasmodium falciparum Dd2 growth in vitro; also: nearly all actives have a fitted effect of over 70% in size
Settings: P. falciparum Dd2 in RBCs, SYBR Green growth, 72 h; series mostly up to 28.7 µM
Procedure, shortened: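 P. falciparum Dd2-infected red blood cells (2.5% hematocrit, 0.3% parasitemia) grown 72 h at 37 °C under 5% O2 with compounds in a titration, 29 uM to 0.5 nM final. Growth read as SYBR Green-1 fluorescence after ~16 h lysis; artesunate 300 nM as positive control.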
Potency is read from the fitted curve at half-maximal effect.

Q: With `Oc1ccc(CN2CCCCC2)nc1-c1ccccc1` as the compound, how does the Potency read?
A: The Potency was 0.531 µM (active).

Q: For `Cc1nn(-c2ccccc2)c(C)c1/C=N/Nc1nc2ccccc2[nH]1`, which Potency is on record?
A: The Potency was 1.5 µM (active).

Q: Which Potency does the source give for `Cc1cnc(CC2CCCN(S(=O)(=O)c3ccccc3)C2)n1CC1CC1` (centres undefined) here?
A: The Potency was 6.68 µM (active).

Q: With `O=C(Nc1cccc(Oc2ccc(C(=O)O)c(C(=O)O)c2)c1)c1ccc(-c2ccccc2)cc1` as the compound, how does the Potency read?
A: Its Potency is “inactive”.

Q: Which Potency does the source give for `Cc1cccc(C(=O)NC2CCN(c3cnn(C)c(=O)c3)CC2)c1` here?
A: The Potency was “inactive”.

Q: Which Potency does the source give for `O=C(COc1ccccc1)N[C@H]1CO[C@H]2[C@@H]1OC[C@@H]2n1nnnc1Oc1ccc2c(c1)OCO2` here?
A: The Potency was “inactive”.

Q: Which Potency does the source give for `Cc1nnc2c(N3CCN(c4ccccc4)CC3)nc3ccc(C(=O)c4ccccc4)cc3n12` here?
A: Its Potency is 0.842 µM (active).

Q: For `Cc1ccc(NC(=O)CSc2n[nH]c(-c3ccccn3)n2)cc1`, which Potency is on record?
A: The Potency was “inactive”.

Q: For `Fc1cc(F)cc(CNc2ncncc2-c2nc(-c3ccccc3)no2)c1`, which Potency is on record?
A: Its Potency is “inactive”.

Q: With `COc1ccc(CCN(C)C(=O)CC(c2cccc(F)c2)c2cn(C)c3ccccc23)cc1OC` (centres undefined) as the compound, how does the Potency read?
A: Its Potency is 8.41 µM (active).

Q: With `ClC(Cl)(Cl)c1nc2ccccc2n2nncc12` as the compound, how does the Potency read?
A: The Potency was 2.11 µM (active).

Q: Which Potency does the source give for `COc1cccc(NC(=O)Cn2cccc2-c2nc(-c3ccc(OC)c(F)c3)no2)c1` here?
A: Its Potency is 6.68 µM (active).

Q: Which Potency does the source give for `COc1ccc(CN2C[C@H]3CN(Cc4c[nH]c5ccccc45)CCN3C2=O)cc1` here?
A: The Potency was 3.85 µM (active).

Q: With `CCOC(=O)c1cnc(-n2nc(C)cc2C)nc1NC1CCCC1` as the compound, how does the Potency read?
A: Its Potency is 8.41 µM (active).

Q: With `Cc1ccc2nc(-c3ccc(Cl)c(NC(=O)c4cccnc4)c3)oc2c1` as the compound, how does the Potency read?
A: Its Potency is “inactive”.

Q: For `COC[C@@H]1CN(Cc2cn[nH]c2-c2ccccc2)C[C@H]1c1nc(C)no1`, which Potency is on record?
A: Its Potency is “inactive”.

Q: With `CC(=O)N1CCN(C(=O)C[C@@H]2CCNC[C@@H]2Cc2cc(CSc3ccccc3)on2)CC1` as the compound, how does the Potency read?
A: The Potency was “inactive”.

Q: Which Potency does the source give for `COC(=O)c1c(NC(=O)/C(C#N)=C/c2ccc(OC)cc2)sc2c1CCC2` here?
A: Its Potency is “inactive”.

Q: Which Potency does the source give for `Cc1nc(-c2ccc(Cl)cc2)sc1CCNC(=O)c1ccco1` here?
A: Its Potency is “inactive”.

Q: With `COc1ccc(-c2oc3ccccc3c2C#Cc2cncn2C)cc1` as the compound, how does the Potency read?
A: Its Potency is 1.06 µM (active).

Q: With `O=C1CCCCN1Cc1nc(C2CCOC2)no1` (centres undefined) as the compound, how does the Potency read?
A: The Potency was “inactive”.

Q: For `c1ccc(Nc2cc3c(cn2)CN(Cc2ccc4[nH]ccc4c2)CCN3)cc1`, which Potency is on record?
A: Its Potency is 1.37 µM (active).

Q: With `CCc1ccc(Oc2c(C(F)(F)F)oc3c(CN4CCN(C)CC4)c(O)ccc3c2=O)cc1` as the compound, how does the Potency read?
A: Its Potency is 0.75 µM (active).

Q: With `COc1cc(OC)c(NC2=CC(=O)C(=O)c3ccccc32)cc1Cl` as the compound, how does the Potency read?
A: Its Potency is 2.99 µM (active).

Q: Which Potency does the source give for `COc1ccc2[nH]c(C[C@@H]3C[C@@H](C(C)C)[C@H](CNCc4ccccc4O)C=C3C)nc2n1` here?
A: Its Potency is 0.243 µM (active).

Q: Which Potency does the source give for `Clc1ccc(Cn2ncc3c(N4CCOCC4)ncnc32)cc1` here?
A: The Potency was “inactive”.

Q: With `Cc1cc(C)cc(N2C(N)=NC(N)=NC2c2cccc(Cl)c2)c1` (centres undefined) as the compound, how does the Potency read?
A: Its Potency is “inactive”.

Q: With `CCc1ccc(Oc2c(C(F)(F)F)oc3c(CN4CCCC(C)C4)c(O)ccc3c2=O)cc1` (centres undefined) as the compound, how does the Potency read?
A: The Potency was 1.33 µM (active).

Q: With `O=C(c1ccc(OC2CCN(Cc3c[nH]c4ccccc34)CC2)cc1)N1CCCCC1` as the compound, how does the Potency read?
A: The Potency was 15 µM (active).

Q: For `O=C(NC1CCN(c2cc(-c3ccc(Cl)cc3)[nH]n2)C1)c1ccccc1` (centres undefined), which Potency is on record?
A: Its Potency is “inactive”.

Q: Which Potency does the source give for `Cc1ccc(CNC(=O)CN2CCN(Cc3ccc(F)cc3Cl)C2=O)cc1` here?
A: The Potency was “inactive”.

Q: Which Potency does the source give for `CCOC(=O)C1=C(c2ccccc2)N=c2s/c(=C\c3cc(OC)c(OC)c(OC)c3)c(=O)n2C1c1cccs1` (centres undefined) here?
A: The Potency was 5.96 µM (active).

Q: Which Potency does the source give for `Cc1ccc(Cl)cc1N1CCN(C(=O)c2ccc3c(Cl)c4c(nc3c2)CCCC4)CC1` here?
A: The Potency was “inactive”.

Q: With `COc1ccc(CCn2c(=N)c(C(=O)NCc3ccco3)cc3c(=O)n4cccc(C)c4nc32)cc1` as the compound, how does the Potency read?
A: The Potency was 1.68 µM (active).

Q: For `O=[S+]([O-])(NCC1CN(Cc2ccc(O)cc2)CC12CN(c1ccccc1)C2)c1ccccc1` (centres undefined), which Potency is on record?
A: Its Potency is 6.68 µM (active).

Q: With `Cc1ccccc1C(=O)N1CCCCC12Cc1ccccc1NC2=O` (centres undefined) as the compound, how does the Potency read?
A: The Potency was “inactive”.

Q: Which Potency does the source give for `O=c1[nH]c(N2CCOCC2)nc2c1CCN(Cc1ccccc1Br)CC2` here?
A: Its Potency is 15 µM (active).

Q: Which Potency does the source give for `COc1ccccc1C(=O)N1CCC2(CC1)OC(=O)N(CCOc1ccccc1)C2(C)c1cccnc1` (centres undefined) here?
A: The Potency was 9.44 µM (active).

Q: For `O=C(NCCc1c[nH]c2ccccc12)c1c(OCC2CC2)cc(=O)n2c1CCOCC2`, which Potency is on record?
A: Its Potency is “inactive”.

Q: With `CC(C)Oc1ccc(CCc2n[nH]c(=S)n2Cc2ccccc2)cc1` as the compound, how does the Potency read?
A: The Potency was 5.31 µM (active).

Q: For `COc1ccc(-c2nc(Cn3c(SCc4ccccc4F)nc4ccncc43)c(C)o2)cc1OC`, which Potency is on record?
A: Its Potency is 8.41 µM (active).

Q: With `CN(C)C(=O)C1CN(C(=O)Nc2cccc(Br)c2)CC12CCOCC2` (centres undefined) as the compound, how does the Potency read?
A: Its Potency is “inactive”.

Q: Which Potency does the source give for `COc1ccc(CN2C(=O)C(NC(=O)c3ccccc3C)(C(F)(F)F)N=C2c2ccccc2)cc1` (centres undefined) here?
A: The Potency was “inactive”.

Q: For `O=C(Nc1ccc(F)cc1)Nc1nnc(SCC(=O)N2CCCCC2)s1`, which Potency is on record?
A: The Potency was “inactive”.

Q: With `CCN1CCN(c2nc3c(s2)CN(C(=O)Cc2cccnc2)CC3)CC1` as the compound, how does the Potency read?
A: Its Potency is “inactive”.

Q: For `C/C=C/c1cc(CN2CCN(c3ccccc3)CC2)c(O)c(OC)c1`, which Potency is on record?
A: Its Potency is 5.96 µM (active).

Q: With `C=C[C@]1(C)C[C@@H](OC(=O)CSC(C)(C)CNC(=O)[C@H](N)C(C)C)[C@]2(C)[C@H](C)CC[C@]3(CCC(=O)[C@H]32)[C@@H](C)[C@@H]1O` as the compound, how does the Potency read?
A: Its Potency is 8.41 µM (active).

Q: For `COc1ccc(-n2nc(C3CCN(Cc4ccncc4)CC3)[nH]c2=O)cc1`, which Potency is on record?
A: Its Potency is “inactive”.

Q: Which Potency does the source give for `CC(=O)Nc1cc(-c2ccccc2)ccc1O` here?
A: Its Potency is 4.73 µM (active).

Q: Which Potency does the source give for `COC(=O)c1ccc(NC(=O)CSc2nc3cc4ccccc4cc3[nH]2)cc1` here?
A: The Potency was “inactive”.

Q: With `CCc1ccc(NC(=O)N2CC(C(=O)N(C)C)C3(CCOCC3)C2)cc1` (centres undefined) as the compound, how does the Potency read?
A: The Potency was “inactive”.

Q: Which Potency does the source give for `CCCCC(=O)NC(c1ccccc1OC)c1ccc2cccnc2c1O` (centres undefined) here?
A: Its Potency is 5.31 µM (active).

Q: With `CCCOc1ccc(CCc2n[nH]c(=S)n2Cc2ccccc2)cc1` as the compound, how does the Potency read?
A: The Potency was 5.31 µM (active).

Q: For `CCN(CC(O)c1cccc(O)c1)C(=O)C12CC3CC(CC(C3)C1)C2` (centres undefined), which Potency is on record?
A: Its Potency is 4.73 µM (active).

Q: With `O=C(/C=C/c1ccccc1)Nc1cccc(C(=O)O)c1` as the compound, how does the Potency read?
A: The Potency was “inactive”.

Q: With `CCC(=O)Nc1ccc2nnc(-c3ccc(C(=O)Nc4ccc5c(c4)OCCO5)cc3)n2c1` as the compound, how does the Potency read?
A: Its Potency is 7.5 µM (active).

Q: With `COc1ccc(-c2cn3c(n2)sc2cc(C(=O)NCCCN4CCCCC4)ccc23)cc1` as the compound, how does the Potency read?
A: Its Potency is 4.73 µM (active).

Q: For `COCCO[C@H]1C(=O)N(C2CCN(C(=O)COc3ccccc3)CC2)[C@H]1c1ccncc1`, which Potency is on record?
A: The Potency was “inactive”.

Q: For `FC(F)(F)c1cnc(N2CCCN(C(=S)Nc3ccccc3)CC2)c(Cl)c1`, which Potency is on record?
A: Its Potency is 4.73 µM (active).
